# Measurements: PubChem BioAssay (NCI)
# This is part of a sample that, as a whole, favours compounds with a hit. Of some 79,000 tested, about 15% had one in any assay. A number with no mark means an inactive call. Activity calls are given as the source filed them. No stated cut-off is given here; in the data, active means growth inhibition above about 70%; inactive means the rest.
# How the values were obtained:
# [1] = NCI Yeast Anticancer Drug Screen. Data for the wt1 strain (AID 149);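 further: 0% = growth of vehicle-treated wt1 cultures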; details: S. cerevisiae wt1 strain (SPY 50644) growth inhibition, stronger effect = higher value
# Method in brief: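 Yeast wt1 strain exposed to compounds; growth inhibition measured relative to vehicle-treated controls.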
# [2] = NCI Yeast Anticancer Drug Screen. Data for the rad50EPP+ strain (AID 151);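 further: 0% = growth of vehicle-treated control cultures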; details: S. cerevisiae rad50 mutant strain, stronger effect = higher value
# Method in brief: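 Strain rad50EPP+; compound exposure; % growth inhibition vs vehicle.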
# [3] = NCI Yeast Anticancer Drug Screen. Data for the rad50 strain (AID 155);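 further: 0% = growth of vehicle-only cultures of the same strain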; details: S. cerevisiae rad50 strain growth inhibition, stronger effect = higher value
# Method in brief: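 Yeast carrying a defined DNA repair defect were exposed to test compounds, and growth was compared with vehicle-treated controls to give percent inhibition.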
# [4] = NCI Yeast Anticancer Drug Screen. Data for the mec2-1 strain (AID 157); details: S. cerevisiae mec2-1 strain, stronger effect = higher value
# Method in brief: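 Cells of the genetically defined mec2-1 yeast strain are incubated with test compound. Inhibition of growth is calculated against vehicle-treated controls.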
# [5] = NCI Yeast Anticancer Drug Screen. Data for the rad14 strain (AID 159);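 further: 0% = growth of vehicle-treated control cultures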; details: S. cerevisiae rad14 strain growth inhibition, stronger effect = higher value
# Method in brief: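 Yeast cells carrying a defined DNA-repair defect were exposed to compounds, and growth inhibition was calculated relative to vehicle-treated control cultures.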
# [6] = NCI Yeast Anticancer Drug Screen. Data for the sgs1 mgt1 strain (AID 161);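 further: 0% = growth of cultures given vehicle only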; details: S. cerevisiae sgs1 mgt1 strain, stronger effect = higher value
# Method in brief: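 Genetically altered yeast, compound exposure, growth inhibition relative to vehicle.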
# [7] = NCI Yeast Anticancer Drug Screen. Data for the CLN2oe strain (AID 163);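 further: 0% = growth of vehicle-only control cultures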; details: S. cerevisiae CLN2oe strain, stronger effect = higher value
# Method in brief: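 Strain altered in cell-cycle control, incubated with compound; growth compared to solvent-treated controls.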
# [8] = NCI Yeast Anticancer Drug Screen. Data for the cln2 rad14 strain (AID 165);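 further: 0% = growth equal to vehicle treated cultures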; details: S. cerevisiae cln2 rad14 strain, stronger effect = higher value
# Method in brief: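 The screen exposed genetically defined yeast (cln2 rad14) to test compounds and scored growth inhibition relative to vehicle-treated controls.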
# [9] = NCI Yeast Anticancer Drug Screen. Data for the bub3 strain (AID 167); details: S. cerevisiae bub3 mutant strain, stronger effect = higher value
# Method in brief: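 Compounds were applied to a genetically altered yeast strain carrying a cell-cycle control defect. Growth inhibition was scored against vehicle-treated controls.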
# [10] = NCI Yeast Anticancer Drug Screen. Data for the wt2 strain (AID 169);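 further: 0% = growth of vehicle-treated yeast cultures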; details: S. cerevisiae wt2 strain growth inhibition, stronger effect = higher value
# Method in brief: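 Steps: yeast strain treated with compound; growth recorded; inhibition calculated relative to cultures given vehicle alone.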
# [11] = NCI Yeast Anticancer Drug Screen. Data for the mlh1 strain (AID 171);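 further: 0% = growth of vehicle-treated control cultures of the same strain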; details: S. cerevisiae mlh1 strain growth inhibition, stronger effect = higher value
# Method in brief: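 Yeast screen: mutant strain plus compound, growth scored against vehicle control wells.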
# [12] = NCI Yeast Anticancer Drug Screen. Data for the sgs1 strain (AID 173);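 further: 0% = growth of vehicle-only control cultures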; details: S. cerevisiae sgs1 mutant, stronger effect = higher value
# Method in brief: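 Inhibition of yeast growth served as the measure. The mutant strain was treated with each compound, and growth was normalised to cultures receiving vehicle alone.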
# [13] = NCI Yeast Anticancer Drug Screen. Data for the mlh1 rad18 strain (AID 175); details: S. cerevisiae mlh1 rad18 strain growth inhibition, stronger effect = higher value
# Method in brief: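 Compound-treated yeast growth, normalised to vehicle controls. Strain bears defined DNA repair mutations.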
# [14] = NCI Yeast Anticancer Drug Screen. Data for the rad18 strain (AID 177); details: S. cerevisiae rad18 mutant growth inhibition, stronger effect = higher value
# Method in brief: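 Inhibition values reflect reduced yeast growth compared with vehicle-treated controls, using a strain engineered with a DNA damage repair defect.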
# [15] = at 5.0 µM (retest, dose inferred, filed as 0.5)
# [16] = at 50.0 µM (retest, dose inferred, filed as 5.0)
structure (smiles),measurement,setting,value
CC(C)(O)c1ccccc1C(c1ccccc1)c1ccccc1,growth inhibition,[1]; at 1.2 µM,0%
same,growth inhibition,[1]; at 3.7 µM,-1%
same,growth inhibition,[1]; at 11.0 µM,5%
same,growth inhibition,[1]; at 33.0 µM,-3%
same,growth inhibition,[1]; at 100.0 µM,4%
same,growth inhibition,[2]; at 1.2 µM,-5%
same,growth inhibition,[2]; at 3.7 µM,-4%
same,growth inhibition,[2]; at 11.0 µM,5%
same,growth inhibition,[2]; at 33.0 µM,-1%
same,growth inhibition,[2]; at 100.0 µM,4%
same,growth inhibition,[3]; at 1.2 µM,-2%
same,growth inhibition,[3]; at 3.7 µM,3%
same,growth inhibition,[3]; [15],53%
same,growth inhibition,[3]; at 11.0 µM,4%
same,growth inhibition,[3]; at 33.0 µM,6%
same,growth inhibition,[3]; [16],85% (active)
same,growth inhibition,[3]; at 50.0 µM,18.6%
same,growth inhibition,[3]; at 100.0 µM,7%
same,growth inhibition,[4]; at 1.2 µM,-2%
same,growth inhibition,[4]; at 3.7 µM,0%
same,growth inhibition,[4]; [15],-5%
same,growth inhibition,[4]; at 11.0 µM,-2%
same,growth inhibition,[4]; at 33.0 µM,1%
same,growth inhibition,[4]; [16],42%
same,growth inhibition,[4]; at 50.0 µM,9.35%
same,growth inhibition,[4]; at 100.0 µM,5%
same,growth inhibition,[5]; at 1.2 µM,0%
same,growth inhibition,[5]; at 3.7 µM,0%
same,growth inhibition,[5]; at 11.0 µM,0%
same,growth inhibition,[5]; at 33.0 µM,3%
same,growth inhibition,[5]; at 100.0 µM,10%
same,growth inhibition,[6]; [15],25%
same,growth inhibition,[6]; [16],88% (active)
same,growth inhibition,[6]; at 50.0 µM,17%
same,growth inhibition,[7]; at 1.2 µM,1%
same,growth inhibition,[7]; at 3.7 µM,-1%
same,growth inhibition,[7]; at 11.0 µM,3%
same,growth inhibition,[7]; at 33.0 µM,9%
same,growth inhibition,[7]; at 100.0 µM,17%
same,growth inhibition,[8]; [15],17%
same,growth inhibition,[8]; [16],80% (active)
same,growth inhibition,[8]; at 50.0 µM,-1%
same,growth inhibition,[9]; at 1.2 µM,-2%
same,growth inhibition,[9]; at 3.7 µM,-2%
same,growth inhibition,[9]; [15],29%
same,growth inhibition,[9]; at 11.0 µM,-4%
same,growth inhibition,[9]; at 33.0 µM,-2%
same,growth inhibition,[9]; [16],86% (active)
same,growth inhibition,[9]; at 50.0 µM,7.9%
same,growth inhibition,[9]; at 100.0 µM,4%
same,growth inhibition,[10]; at 1.2 µM,-9%
same,growth inhibition,[10]; at 3.7 µM,-10%
same,growth inhibition,[10]; at 11.0 µM,-12%
same,growth inhibition,[10]; at 33.0 µM,-10%
same,growth inhibition,[10]; at 100.0 µM,-17%
same,growth inhibition,[11]; at 1.2 µM,-3%
same,growth inhibition,[11]; at 3.7 µM,-3%
same,growth inhibition,[11]; at 11.0 µM,-2%
same,growth inhibition,[11]; at 33.0 µM,0%
same,growth inhibition,[11]; at 100.0 µM,9%
same,growth inhibition,[12]; at 1.2 µM,-6%
same,growth inhibition,[12]; at 3.7 µM,20%
same,growth inhibition,[12]; at 11.0 µM,-14%
same,growth inhibition,[12]; at 33.0 µM,-5%
same,growth inhibition,[12]; at 100.0 µM,1%
same,growth inhibition,[13]; [15],59%
same,growth inhibition,[13]; [16],92% (active)
same,growth inhibition,[13]; at 50.0 µM,10.9%
same,growth inhibition,[14]; at 1.2 µM,-2%
same,growth inhibition,[14]; at 3.7 µM,1%
same,growth inhibition,[14]; at 11.0 µM,1%
same,growth inhibition,[14]; at 33.0 µM,3%
same,growth inhibition,[14]; at 100.0 µM,15%
